A selection: hits, their analogues and other compounds. The true share with any hit is near 2.8%.
Six1-Eya2 blk: inhibitors of human Six1/Eya2 interaction | activity change, % (no concentration beside the values) | AlphaScreen GST-Six1/His-Eya2 binding, biochemical; hits give low values | 0.56% of 360,000 active | Q15475+O00167; in the data active = activity change below about -65%; inconclusive = mostly about -30% to -63%; note: % is set by controls: 0 for no effect and ±100 for the full control effect
Target sequence (O00167 whole entry, looked up): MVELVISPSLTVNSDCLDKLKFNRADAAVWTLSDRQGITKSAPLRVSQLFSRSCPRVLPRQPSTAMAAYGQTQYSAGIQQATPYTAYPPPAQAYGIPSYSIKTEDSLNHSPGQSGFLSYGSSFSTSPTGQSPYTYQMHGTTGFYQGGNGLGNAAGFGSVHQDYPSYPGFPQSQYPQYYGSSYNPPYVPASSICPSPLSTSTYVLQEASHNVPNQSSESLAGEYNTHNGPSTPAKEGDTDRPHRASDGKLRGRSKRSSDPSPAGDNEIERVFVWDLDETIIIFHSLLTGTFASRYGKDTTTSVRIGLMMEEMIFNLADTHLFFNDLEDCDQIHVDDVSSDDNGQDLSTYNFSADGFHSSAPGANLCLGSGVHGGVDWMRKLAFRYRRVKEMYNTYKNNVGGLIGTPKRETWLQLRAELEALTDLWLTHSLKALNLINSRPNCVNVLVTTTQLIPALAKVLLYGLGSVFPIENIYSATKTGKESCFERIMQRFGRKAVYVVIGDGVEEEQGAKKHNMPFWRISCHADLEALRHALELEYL
Target sequence (Q15475 whole entry, looked up): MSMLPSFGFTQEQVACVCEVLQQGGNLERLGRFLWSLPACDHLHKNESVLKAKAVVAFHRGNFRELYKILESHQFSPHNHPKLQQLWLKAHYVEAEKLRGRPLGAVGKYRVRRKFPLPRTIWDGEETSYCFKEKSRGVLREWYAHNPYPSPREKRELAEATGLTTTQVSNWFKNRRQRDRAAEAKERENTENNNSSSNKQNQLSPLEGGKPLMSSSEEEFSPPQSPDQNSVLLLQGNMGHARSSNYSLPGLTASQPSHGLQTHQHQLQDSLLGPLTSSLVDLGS
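AlphaScreen with GST-Six1 and His-Eya2 (5X mix: 250 nM and 500 nM), glutathione donor and nickel acceptor beads; buffer 50 mM Tris pH 8.0, 300 mM NaCl, 1 mM TCEP; 1 h at 37 C in the dark.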
HepG2 tox-1: HepG2 cytotoxicity, counter-screen for TGF-b inhibitors | Potency, µM (series often up to 46.1 µM), for inactives: at the highest dose activity change, negative = cytotoxicity, hits mostly cytotoxic | HepG2 CAGA-GFP viability, ATP luminescence, 18 h | 0.76% of 410,000 active | AID 588856; note: potency is the fitted concentration of half-maximal effect
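CellTiter-Glo luminescence gave cytotoxicity after 18 hours at 37 degrees C. The cells were HepG2 CAGA-GFP in 1% FBS DMEM, stimulated with 500 pg/mL TGF-beta after compound addition. %Activity was normalised to no-cell wells (complete cell-killing) and DMSO (no toxicity), and curves were fitted and classified.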
TGFb SMAD3 inh: blocks TGF-b signaling. HepG2 CAGA-GFP TGF-b/SMAD3 reporter, GFP fluorescence, 18 h; TGF-beta stimulated, 500 pg/mL final. Potency, µM (series often up to 46.1 µM), without a hit: at the top dose activity, negative = inhibition, hits mostly inhibitors. 1.2% of 410,000 active. AID 588855; note: potency is the fitted concentration of half-maximal effect; % is set by controls: 0 for no effect and ±100 for the full control effect; nearly all actives have a fitted effect of over 65% in size
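Inhibition was scored as loss of TGF-beta-induced (500 pg/mL final, 18 hours, 37 degrees C) GFP in HEPG2 cells carrying a CAGA-GFP reporter, in DMEM with 1% FBS. Well GFP was summed per cell; Activity was normalised to unstimulated and stimulated DMSO wells, then concentration-response fitting.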
ATXN viability: viability counter-screen for ATXN expression inhibitors | 0.49% of 400,000 active | Potency, µM (titrated, usually from 56.7 µM), most hits filed as cytotoxic | S2 cells (HEK-293 line with an ATXN2-luciferase reporter) viability, CellTiter-Fluor protease fluorescence, 24 h; note: potency is the fitted concentration of half-maximal effect; nearly all actives have a fitted effect of over 40% in size
ATXN2 expr inh: ATXN2 expression inhibition; Potency, µM (doses to about 57 µM), inactives show at the top dose activity change, negative = inhibition, usual class: inhibitors; 0.72% of 360,000 active; HEK-293 ATXN2-luciferase reporter, luminescence, 24 h; note: potency is the fitted concentration of half-maximal effect; % is set by controls: 0 for no effect and ±100 for the full control effect; nearly all actives have a fitted effect of over 55% in size
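qHTS (up to 57 uM final) was run with 24 h compound exposure of reporter cells at 37 °C. Each well was multiplexed: SteadyGlo luminescence measured ATXN2-luciferase expression after a fluorogenic Gly-Phe-AFC viability readout (25 uM final).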
CtBP-E1A blk: inhibitors of CtBP/E1A interaction | AlphaScreen GST-E1A/His-CtBP binding, 1536-well; hits give low values | activity change, % (no concentration beside the values) | 0.49% of 340,000 active; in the data active = activity change below about -65%; inconclusive = mostly about -30% to -63%; note: % is set by controls: 0 for no effect and ±100 for the full control effect
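Steps: dispense buffer (Tris pH 8.0, NaCl 300 mM, TCEP 1 mM, BSA, Tween 20); add 5X protein mix (GST-E1A, His-CtBP, 125 nM each); pin 23 nL compound; 2 h at 37 °C, dark; add 5X beads (50 ug/mL); 1 h; read.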
TGFb confirm: confirmation of TGF-b signaling inhibitors in HepG2 reporter cells; Potency, µM (top dose mostly 46.1 µM), for inactives: top-dose activity, negative = inhibition, actives largely listed as inhibitors; HepG2 CAGA-GFP TGF-b reporter, GFP fluorescence, 18 h; cells stimulated with TGF-beta, 500 pg/mL; 63% of 1,600 active; shares compounds with TGFb SMAD3 inh; note: potency is the fitted concentration of half-maximal effect; % is set by controls: 0 for no effect and ±100 for the full control effect; nearly all actives have a fitted effect of over 65% in size
HepG2 tox-2: counter-screen for TGF-b inhibitors: cytotoxicity in HepG2 cells. HepG2 CAGA-GFP viability, ATP luminescence, 18 h; cells stimulated with TGF-beta, 500 pg/mL. 27% of 1,600 active. AID 720535. Potency, µM (titrated, usually from 46.1 µM), for inactives: at the highest dose activity, negative = cytotoxicity, most hits filed as inhibitors. shares compounds with TGFb SMAD3 inh; note: potency is the fitted concentration of half-maximal effect; % is set by controls: 0 for no effect and ±100 for the full control effect; nearly all actives have a fitted effect of over 70% in size
TGFb CCL64 inh: orthogonal confirmation of TGF-b inhibitors in CCL64 cells. 41% of 1,600 active. shares compounds with TGFb SMAD3 inh. CCL64 CAGA-GFP reporter, TGF-b stimulated, GFP fluorescence, 18 h. Potency, µM (doses to about 46.1 µM), without a hit: at the top dose activity, negative = inhibition, hits mostly inhibitors; note: potency is the fitted concentration of half-maximal effect; nearly all actives have a fitted effect of over 65% in size
TGFb COP inh: blocks TGF-b signaling in HepG2 COP reporter; shares compounds with TGFb SMAD3 inh; 3% of 1,600 active; Potency, µM (highest dose often 46.1 µM), without a hit: at the top dose activity, negative = inhibition, usual class: inhibitors; HepG2 COP-GFP TGF-b reporter, GFP fluorescence, 18 h; cells stimulated by added recombinant TGF-beta; AID 720537; note: potency is the fitted concentration of half-maximal effect; nearly all actives have a fitted effect of over 70% in size
The depositor's hits bear a star; i = inactive; ? = inconclusive; · = not tested or not shown. Unless noted, calls come from the whole dose curve; as a rule, active = well fitted curve in the direction sought with a large enough effect; inconclusive = small, poorly fitted or top-dose-only effect, or another doubt; inactive = no such curve, though single readings can be large; an effect the other way counts as inactive or inconclusive.

SMILES | Six1-Eya2 blk | HepG2 tox-1 | TGFb SMAD3 inh | ATXN viability | ATXN2 expr inh | CtBP-E1A blk | TGFb confirm | HepG2 tox-2 | TGFb CCL64 inh | TGFb COP inh
CCOc1cccc(/C=C/c2ccc3cccc(O)c3n2)c1OC | -12 | -13% | ? | i | 6% | -1 | · | · | · | ·
Cc1ccccc1-c1cc(C(=O)Nc2sc(C(=O)OC(C)C)c(C)c2C#N)c2ccccc2n1 | -3 | -35% | 3.5µM* | ? | ? | -5 | 5.2µM* | 1.5µM* | 5.8µM* | 55%
Cc1ccc(OC(C)C(=O)Nc2ccncc2)cc1C (stereo not drawn) | 3 | -61% | 10µM* | i | ? | -14 | ? | ? | 1% | 40%
COc1cc2oc(=O)cc(-c3ccc(-c4ccc(O)cc4)cc3)c2c(OC)c1OC | -6 | -14% | 11µM* | ? | ? | -1 | 18µM* | ? | ? | 70%
COC(=O)c1ccccc1NC(=O)COC(=O)c1ccccc1N=Nc1ccc(N(C)C)cc1 | ? | 0% | -1% | i | 35% | ? | · | · | · | ·
COc1ccc(/C=C2/CSC/C(=C/c3ccc(OC)c(OC)c3)C2=O)cc1OC | 7 | -3% | 6.3µM* | 4µM* | 5.6µM* | -3 | 1.3µM* | 3.3µM* | 2.3µM* | 9%
COc1ccc(S(=O)(=O)Nc2ccc3oc4c(c3c2)C(=O)CC(C)(C)C4)cc1 | · | -7% | 1% | i | -12% | · | · | · | · | ·
COC(=O)[C@@H]1CCCN1Cc1ccc2c(c1)CN(Cc1ccc3c(c1)CCO3)CCO2 | · | · | · | i | · | · | · | · | · | ·
CC(C)(C)c1nnc(NC(=O)CCS(=O)(=O)c2ccccc2)s1 | 3 | 6% | 7.1µM* | ? | 28% | -16 | 3.7µM* | -10% | ? | 30%
O=C(Cc1cccs1)Nc1nc2c(ccc3ccccc32)s1 | -4 | -26% | 14µM* | i | -1% | 2 | 16µM* | -19% | ? | -3%
O=c1c2ccccc2nc(COc2ccccc2)n1/N=C/c1ccc(O)c(O)c1 | -5 | -35% | -31% | ? | · | · | · | · | · | ·
CCOC(=O)C1CCN(C(c2cccnc2)c2c(NC(=O)c3ccco3)sc(C)c2C)CC1 (stereo not drawn) | -15 | -53% | 7.9µM* | i | ? | -7 | 21µM* | ? | ? | 18%
Cc1c(NC(=S)N/N=C/c2ccc(Br)cc2)c(=O)n(-c2ccccc2)n1C | -2 | -3% | 9% | i | -19% | 2 | · | · | · | ·
CCS(=O)(=O)NCC(c1cccnc1)N1CCN(c2ccccc2)CC1 (stereo not drawn) | 7 | -11% | 7% | i | 0% | 0 | · | · | · | ·
Cc1cccc(-c2nc(SCC(=O)Nc3ccc4c(c3)OCO4)c(-c3ccccc3)[nH]2)c1 | · | -22% | 13µM* | ? | ? | · | · | · | · | ·
CCCc1cc(=O)[nH]c(SCc2nc(-c3ccc(C)cc3)no2)n1 | · | -11% | -11% | · | · | · | · | · | · | ·
CC(NC(=O)C1CCN(CCOc2ccc(Cl)cc2)CC1)c1cccc2ccccc12 (stereo not drawn) | 3 | 11µM* | 6.3µM* | ? | ? | 0 | 26µM* | 18µM* | ? | -27%
O=C(Nc1nnc(-c2cccs2)o1)c1cc(-c2ccccc2)nc2ccccc12 | -16 | -11% | 11µM* | ? | ? | -5 | 12µM* | ? | 15µM* | 27%
CCN(CC)C(=O)[C@H]1C[C@H](CC(=O)NC/C=C(\C)CCC=C(C)C)C(=O)N2CCc3c([nH]c4cc(CCC(=O)N(C)C)ccc34)[C@]12C | -6 | -23% | 13µM* | ? | ? | -5 | 23µM* | ? | ? | 55%
Cc1ccccc1OCCNC(=O)c1ccccc1Sc1ccccc1C#N | 11 | -26% | 10µM* | i | 0% | 6 | -25% | -6% | -16% | -1%
O=S(=O)(c1cccc(NC(=S)N2CCN(c3ccccc3F)CC2)c1)C(F)F | 26 | -29% | 7.1µM* | i | · | · | 7.3µM* | -9% | 0% | -5%
Nc1cc(N)c2c(c1)C(=O)c1ccccc1-2 | -18 | -6% | -6% | i | 1% | ? | · | · | · | ·
CCC(C)Nc1nc(-c2ccccn2)nc2ccccc12 (stereo not drawn) | ? | -14% | ? | ? | ? | -14 | 15µM* | ? | 12µM* | 72%
CCc1ccc(NC(=O)C(Cc2ccccc2)NS(=O)(=O)c2ccc3c(c2)c(=O)n(C)c(=O)n3C)cc1 (stereo not drawn) | · | 4% | -55% | i | -15% | · | · | · | · | ·
COc1ccc(-c2cc(-c3ccccc3O)[nH]n2)cc1 | 17 | -14% | 10µM* | i | 116% | 0 | ? | ? | ? | 44%
COc1ccc2cc(CNCCOCCOCCNCc3ccc4cc(OC)ccc4c3)ccc2c1 | 4 | 4µM* | 3.2µM* | · | ? | -2 | -108% | 21µM* | 4.6µM* | ?
CSc1ncc(C(=O)NCc2ccc(C)cc2)c(C)n1 | · | -9% | -2% | i | 0% | · | · | · | · | ·
Cc1ccc(Cc2c(-c3ccc(C)cc3)nc3c(C)cc(Br)cn23)cc1 | -7 | -16% | ? | i | 1% | 3 | · | · | · | ·
Cc1nn(C)c(Cl)c1CN1CCOc2ccc(CN3CCC(Oc4cccnc4)CC3)cc2C1 | · | · | · | i | · | · | · | · | · | ·
